Results as given in the supplement of paper PMC10849652.
Targets with a hit are over-represented here; the source holds about 7,900 in all. About 0.6% of all pairs of compound and target were hits. Unmarked numbers belong to inactive results.

Legend:
Assay in all cases: log2 fold change, soluble protein after heating vs DMSO (PISA); higher = thermal stabilisation; K562 cells, 10 uM, 30 min; active = over 0.2 and 3.5 SD of the protein, either way, in both replicates (recomputed)
ibrutinib = compound: C=CC(=O)N1CCC[C@@H](n2nc(-c3ccc(Oc4ccccc4)cc3)c3c(N)ncnc32)C1 [ibrutinib]
In short: (§1)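 Soluble protein was defined as the supernatant after 21,000xg for 90 min. It came from K562 cells at 2×10^6 cells/mL given 10 μM compound for 30 min, heated in aliquots for 3 min across 48°C-58°C, pooled, and extracted in PBS with 0.5% NP-40 at 4°C, and was quantified by TMTpro 16plex LC-MS/MS with equalised channel sums. Thermal stability against control samples, from duplicates, is reported as log2 fold change.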

[1] = compound: CC(C)(O)CC(=O)NCCn1ccc2ncnc(Nc3ccc(Oc4cccc(C(F)(F)F)c4)c(Cl)c3)c21
In short: as §1

[2] = compound: CC(=O)c1cnc2ccc(-c3cc(Cl)c(O)c(Cl)c3)nc2c1N[C@H]1CC[C@H](CN(C)C)CC1
In short: as §1

ralimetinib = compound: CC(C)(C)Cn1c(N)nc2ccc(-c3[nH]c(C(C)(C)C)nc3-c3ccc(F)cc3)nc21 [ralimetinib]
In short: as §1

[3] = compound: CC(C)C1=C2N=C(C=C(N2N=C1)NCC3=CC=CC=C3)NCCCCCCN
In short: as §1

[4] = compound: CC(C)C[C@@H](C=O)NC(=O)[C@H](CC(C)C)NC(=O)[C@H](CC(C)C)NC(=O)OCc1ccccc1
In short: as §1

[5] = compound: CC1=C(C2=C(C=C1)C(=O)C3=CC=CC=C3N2CCCN)C
In short: as §1

IRAK-1-4 Inhibitor I = compound: C1COCCN1CCN2C3=CC=CC=C3N=C2NC(=O)C4=CC(=CC=C4)[N+](=O)[O-] [IRAK-1-4 Inhibitor I]
In short: as §1

pinometostat = compound: CC(C)N(C[C@H]1O[C@@H](n2cnc3c(N)ncnc32)[C@H](O)[C@@H]1O)[C@H]1C[C@@H](CCc2nc3cc(C(C)(C)C)ccc3[nH]2)C1 [pinometostat]
In short: as §1

[6] = compound: CC1=C(C(CC(=O)N1)C2=CC=C(C=C2)C(F)(F)F)C(=O)NC3=C(C=C4C(=C3)C=NN4)F
In short: as §1

Sequence of UniProt Q9HCS7 (Q9HCS7 whole entry, looked up): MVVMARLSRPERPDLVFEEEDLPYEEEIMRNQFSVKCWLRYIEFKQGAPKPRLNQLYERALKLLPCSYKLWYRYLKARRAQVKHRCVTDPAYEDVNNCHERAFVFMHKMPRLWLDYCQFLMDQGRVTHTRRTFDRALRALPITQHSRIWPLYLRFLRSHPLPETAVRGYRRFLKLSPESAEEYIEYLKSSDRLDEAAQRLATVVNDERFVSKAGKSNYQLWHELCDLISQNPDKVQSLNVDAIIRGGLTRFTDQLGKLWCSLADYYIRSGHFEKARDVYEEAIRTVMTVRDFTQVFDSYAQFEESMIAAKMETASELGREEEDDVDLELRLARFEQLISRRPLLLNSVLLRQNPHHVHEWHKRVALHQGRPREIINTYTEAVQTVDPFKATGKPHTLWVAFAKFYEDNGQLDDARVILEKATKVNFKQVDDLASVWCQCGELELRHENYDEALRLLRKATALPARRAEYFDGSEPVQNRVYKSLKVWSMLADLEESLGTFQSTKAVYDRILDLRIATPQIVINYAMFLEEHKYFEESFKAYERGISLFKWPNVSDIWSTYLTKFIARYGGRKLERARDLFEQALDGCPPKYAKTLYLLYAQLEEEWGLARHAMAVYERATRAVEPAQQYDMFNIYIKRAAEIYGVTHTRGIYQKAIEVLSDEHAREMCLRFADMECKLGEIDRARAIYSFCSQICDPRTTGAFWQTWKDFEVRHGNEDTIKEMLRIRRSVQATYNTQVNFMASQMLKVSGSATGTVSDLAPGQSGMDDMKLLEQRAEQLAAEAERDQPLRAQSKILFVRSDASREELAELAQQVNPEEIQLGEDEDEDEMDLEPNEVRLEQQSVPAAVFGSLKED
Sequence of UniProt P51668 (P51668 whole entry, looked up): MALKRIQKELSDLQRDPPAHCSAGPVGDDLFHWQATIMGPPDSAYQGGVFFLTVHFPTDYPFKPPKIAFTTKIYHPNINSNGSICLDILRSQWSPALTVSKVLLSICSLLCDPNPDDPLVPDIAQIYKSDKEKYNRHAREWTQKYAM
Sequence of UniProt O95857 (O95857 whole entry, looked up): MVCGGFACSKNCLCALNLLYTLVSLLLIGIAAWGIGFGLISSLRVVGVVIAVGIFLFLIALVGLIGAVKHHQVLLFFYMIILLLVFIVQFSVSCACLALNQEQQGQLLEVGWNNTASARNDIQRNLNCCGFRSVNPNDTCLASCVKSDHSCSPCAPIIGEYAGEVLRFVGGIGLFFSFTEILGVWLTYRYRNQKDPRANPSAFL
Sequence of UniProt Q8NE00 (Q8NE00 whole entry, looked up): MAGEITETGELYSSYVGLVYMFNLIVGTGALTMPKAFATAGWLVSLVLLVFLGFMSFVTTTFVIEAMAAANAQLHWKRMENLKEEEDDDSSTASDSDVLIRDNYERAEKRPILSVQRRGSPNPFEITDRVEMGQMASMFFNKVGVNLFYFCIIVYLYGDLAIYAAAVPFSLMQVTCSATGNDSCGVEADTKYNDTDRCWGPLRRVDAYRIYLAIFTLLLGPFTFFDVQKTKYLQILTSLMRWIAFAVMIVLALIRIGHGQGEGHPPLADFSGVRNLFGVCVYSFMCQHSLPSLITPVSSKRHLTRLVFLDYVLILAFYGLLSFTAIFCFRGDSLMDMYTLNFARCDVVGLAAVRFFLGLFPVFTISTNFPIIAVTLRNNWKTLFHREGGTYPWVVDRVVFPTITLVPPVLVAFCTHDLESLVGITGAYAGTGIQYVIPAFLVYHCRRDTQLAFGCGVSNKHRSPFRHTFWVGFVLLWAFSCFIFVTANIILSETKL
Sequence of UniProt Q86TN4 (Q86TN4 whole entry, looked up): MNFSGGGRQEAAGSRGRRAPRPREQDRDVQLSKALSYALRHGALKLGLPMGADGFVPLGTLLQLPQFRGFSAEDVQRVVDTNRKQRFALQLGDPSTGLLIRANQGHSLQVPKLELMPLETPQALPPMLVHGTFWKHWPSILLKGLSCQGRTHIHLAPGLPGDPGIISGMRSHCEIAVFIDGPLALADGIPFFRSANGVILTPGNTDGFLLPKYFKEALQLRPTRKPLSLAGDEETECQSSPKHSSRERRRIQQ
Sequence of UniProt Q9C035 (Q9C035 whole entry, looked up): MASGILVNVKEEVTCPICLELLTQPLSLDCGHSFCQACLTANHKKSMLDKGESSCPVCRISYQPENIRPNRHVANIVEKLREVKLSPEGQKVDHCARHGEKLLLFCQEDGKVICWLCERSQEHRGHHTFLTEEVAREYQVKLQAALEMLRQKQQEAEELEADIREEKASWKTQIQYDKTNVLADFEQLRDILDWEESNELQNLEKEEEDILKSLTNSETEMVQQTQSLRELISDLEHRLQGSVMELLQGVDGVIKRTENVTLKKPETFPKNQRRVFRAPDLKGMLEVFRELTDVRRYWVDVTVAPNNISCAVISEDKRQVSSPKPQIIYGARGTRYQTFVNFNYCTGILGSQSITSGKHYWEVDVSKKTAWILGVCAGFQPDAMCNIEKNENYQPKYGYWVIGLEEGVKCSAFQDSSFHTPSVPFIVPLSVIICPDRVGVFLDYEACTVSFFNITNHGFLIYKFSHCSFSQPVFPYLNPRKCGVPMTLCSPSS
Sequence of UniProt Q8N2K1 (Q8N2K1 whole entry, looked up): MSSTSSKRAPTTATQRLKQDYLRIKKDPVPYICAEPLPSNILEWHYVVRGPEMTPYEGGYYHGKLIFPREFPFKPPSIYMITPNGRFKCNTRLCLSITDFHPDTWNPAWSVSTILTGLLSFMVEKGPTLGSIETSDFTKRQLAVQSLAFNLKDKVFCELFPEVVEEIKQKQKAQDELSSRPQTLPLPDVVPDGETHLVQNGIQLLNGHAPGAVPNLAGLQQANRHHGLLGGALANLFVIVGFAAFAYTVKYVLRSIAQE
Sequence of UniProt P61960 (P61960 whole entry, looked up): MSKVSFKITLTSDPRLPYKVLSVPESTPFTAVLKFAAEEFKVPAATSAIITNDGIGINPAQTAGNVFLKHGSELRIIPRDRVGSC
Sequence of UniProt P98170 (P98170 whole entry, looked up): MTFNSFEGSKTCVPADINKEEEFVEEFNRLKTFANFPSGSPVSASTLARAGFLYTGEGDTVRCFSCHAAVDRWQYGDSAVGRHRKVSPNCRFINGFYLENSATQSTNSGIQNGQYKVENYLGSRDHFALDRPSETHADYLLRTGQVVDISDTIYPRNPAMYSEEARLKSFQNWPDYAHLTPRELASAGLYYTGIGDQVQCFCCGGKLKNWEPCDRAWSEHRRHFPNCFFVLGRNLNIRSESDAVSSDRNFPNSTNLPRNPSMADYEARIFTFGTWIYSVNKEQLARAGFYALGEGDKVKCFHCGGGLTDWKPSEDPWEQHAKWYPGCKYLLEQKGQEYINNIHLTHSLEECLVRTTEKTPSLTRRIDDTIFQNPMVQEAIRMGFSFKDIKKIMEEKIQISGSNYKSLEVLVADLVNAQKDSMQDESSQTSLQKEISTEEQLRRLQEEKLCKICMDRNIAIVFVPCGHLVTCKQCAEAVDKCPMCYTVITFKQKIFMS
Sequence of UniProt P36406 (P36406 whole entry, looked up): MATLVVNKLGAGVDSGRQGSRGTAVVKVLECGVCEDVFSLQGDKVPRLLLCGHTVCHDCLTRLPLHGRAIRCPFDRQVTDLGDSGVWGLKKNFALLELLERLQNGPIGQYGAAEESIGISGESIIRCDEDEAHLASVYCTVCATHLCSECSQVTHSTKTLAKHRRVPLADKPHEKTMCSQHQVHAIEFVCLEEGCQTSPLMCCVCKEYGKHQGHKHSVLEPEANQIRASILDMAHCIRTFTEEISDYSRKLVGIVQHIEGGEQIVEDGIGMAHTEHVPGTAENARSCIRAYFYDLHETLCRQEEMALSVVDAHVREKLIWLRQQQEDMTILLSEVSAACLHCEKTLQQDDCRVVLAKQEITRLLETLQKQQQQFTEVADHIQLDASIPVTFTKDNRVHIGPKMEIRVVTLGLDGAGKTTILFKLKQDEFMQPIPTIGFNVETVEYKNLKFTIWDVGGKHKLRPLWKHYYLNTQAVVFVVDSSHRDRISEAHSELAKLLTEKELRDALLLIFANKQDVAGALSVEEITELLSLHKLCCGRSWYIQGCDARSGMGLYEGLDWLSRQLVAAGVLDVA
Sequence of UniProt Q96LJ8 (Q96LJ8 whole entry, looked up): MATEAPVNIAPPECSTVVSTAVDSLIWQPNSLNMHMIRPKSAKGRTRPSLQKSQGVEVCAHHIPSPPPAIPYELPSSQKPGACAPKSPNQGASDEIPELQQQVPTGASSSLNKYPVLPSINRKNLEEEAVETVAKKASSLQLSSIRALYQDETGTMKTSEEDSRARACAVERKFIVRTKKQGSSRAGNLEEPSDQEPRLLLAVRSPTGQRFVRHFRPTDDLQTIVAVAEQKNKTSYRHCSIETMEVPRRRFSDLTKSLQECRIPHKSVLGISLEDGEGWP
Sequence of UniProt Q15906 (Q15906 whole entry, looked up): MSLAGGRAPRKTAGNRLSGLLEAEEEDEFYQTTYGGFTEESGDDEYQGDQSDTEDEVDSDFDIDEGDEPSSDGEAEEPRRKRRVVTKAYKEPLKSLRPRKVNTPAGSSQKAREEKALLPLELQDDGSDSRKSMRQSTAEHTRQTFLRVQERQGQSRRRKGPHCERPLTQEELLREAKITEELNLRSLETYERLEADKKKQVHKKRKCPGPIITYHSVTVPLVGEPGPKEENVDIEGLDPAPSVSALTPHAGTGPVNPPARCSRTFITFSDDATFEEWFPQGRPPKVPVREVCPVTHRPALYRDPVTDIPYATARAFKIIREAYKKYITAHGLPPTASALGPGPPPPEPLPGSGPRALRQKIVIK
Sequence of UniProt Q9BZM6 (Q9BZM6 whole entry, looked up): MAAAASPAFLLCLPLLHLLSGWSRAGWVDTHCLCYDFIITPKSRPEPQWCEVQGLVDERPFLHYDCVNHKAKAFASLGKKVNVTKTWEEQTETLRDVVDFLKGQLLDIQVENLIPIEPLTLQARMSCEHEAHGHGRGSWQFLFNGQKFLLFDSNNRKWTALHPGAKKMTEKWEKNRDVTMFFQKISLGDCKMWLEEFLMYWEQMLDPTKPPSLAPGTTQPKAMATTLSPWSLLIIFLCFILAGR
Sequence of UniProt Q629K1 (Q629K1 whole entry, looked up): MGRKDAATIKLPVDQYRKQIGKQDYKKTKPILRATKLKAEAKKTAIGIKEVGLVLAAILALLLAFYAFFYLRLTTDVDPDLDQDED

Row | Target | log2 fold change (ibrutinib) | log2 fold change [1] | log2 fold change [2] | log2 fold change (ralimetinib) | log2 fold change [3] | log2 fold change [4] | log2 fold change [5] | log2 fold change (IRAK-1-4 Inhibitor I) | log2 fold change (pinometostat) | log2 fold change [6]
1 | WDR4 isoform 3 (UniProt P57081) | -0.157 | -0.126 | – | – | – | – | – | – | – | –
2 | ULBP1 (UniProt Q9BZM6) | – | -0.132 | -0.038 | -0.058 | 0.112 | 0.006 | 0.009 | – | – | –
3 | TMEM104 (UniProt Q8NE00) | – | 0.009 | 0.038 | -0.09 | -0.473 (active) | 0.082 | – | -0.039 | -0.106 | 0.126
4 | WARS1 (UniProt G3V339) | – | 0.044 | – | – | – | – | – | – | – | –
5 | TXNRD1 isoform 7 (UniProt Q16881) | -0.209 | -0.069 | – | – | -0.01 | – | – | – | – | –
6 | TUT4 (UniProt Q5TAX3) | -0.029 | 0 | – | 0.07 | -0.219 | 0.086 | 0.104 | 0.078 | 0.059 | 0.158
7 | VDAC1 (UniProt P21796) | – | 0.021 | 0.02 | -0.035 | 0.058 | -0.039 | -0.016 | 0.07 | -0.032 | -0.009
8 | TRPT1 isoform 4 (UniProt Q86TN4) | – | – | -0.057 | 0.011 | -0.054 | 0.074 | – | 0.11 | 0.033 | –
9 | TRIM23 (UniProt P36406) | 0.072 | – | – | -0.034 | 0.146 | -0.019 | 0.242 | 0.064 | -0.024 | -0.044
10 | UBE2D1 (UniProt P51668) | 0.007 | – | 0.005 | 0.003 | -0.203 | -0.058 | 0.117 | – | – | 0.028
11 | UBAP2L (UniProt F8W726) | 0.017 | – | – | – | -0.002 | – | 0.136 | – | – | 0.145
12 | VPS72 isoform 2 (UniProt Q15906) | 0.119 | -0.177 | 0.033 | -0.122 | 0.133 | -0.117 | -0.473 (active) | – | – | -0.092
13 | UBXN8 (UniProt O00124) | 0.077 | 0.138 | 0.039 | 0.211 | – | -0.227 | 0.259 | – | – | –
14 | TRIQK (UniProt Q629K1) | 0.007 | -0.054 | – | -0.011 | – | -0.004 | 0.114 | -0.059 | 0.104 | –
15 | WARS1 (UniProt G3V5U1) | -0.158 | 0.156 | – | – | – | – | – | 0.01 | 0.031 | –
16 | TOM1 (UniProt O60784) | 0.093 | -0.087 | – | – | -0.22 | – | -0.236 | 0.058 | -0.032 | –
17 | TUBA4A (UniProt C9JJQ8) | -0.076 | – | – | – | – | – | -0.042 | -0.203 | -0.121 | –
18 | WARS1 (UniProt G3V3P2) | -0.036 | – | – | – | – | – | – | – | – | –
19 | TMEM8A (UniProt Q9HCN3) | 0.06 | – | – | -0.131 | -0.445 (active) | -0.036 | 0.044 | – | – | 0.007

Row | Target | log2 fold change (ibrutinib) | log2 fold change [1] | log2 fold change [2] | log2 fold change (ralimetinib) | log2 fold change [3] | log2 fold change [4] | log2 fold change [5] | log2 fold change (IRAK-1-4 Inhibitor I) | log2 fold change (pinometostat) | log2 fold change [6]
20 | TRIM5 (UniProt Q9C035) | – | -0.045 | 0 | 0.094 | -0.176 | 0.391 | 0.047 | – | – | –
21 | TMEM268 isoform 3 (UniProt Q5VZI3) | 0.036 | -0.334 | -0.042 | -0.056 | -0.095 | -0.016 | 0.014 | – | – | -0.033
22 | TVP23C (UniProt Q96ET8) | – | – | 0.021 | – | 0.011 | – | 0.037 | – | – | –
23 | WARS1 (UniProt G3V227) | 0.03 | 0.259 | -0.022 | – | – | – | -0.048 | – | – | –
24 | WDR46, A0A0G2JJL1 | 0.054 | 0.269 | – | – | 0.003 | – | -0.353 | -0.153 | 0.325 | 0.005
25 | UBXN10 (UniProt Q96LJ8) | 0.054 | -0.145 | – | -0.045 | -0.017 | 0.038 | 0.085 | 0.027 | 0.058 | 0.026
26 | UFM1 isoform 2 (UniProt P61960) | 0.025 | 0.018 | 0.052 | – | -0.013 | – | 0.035 | – | – | 0.026
27 | TOM1L2 (UniProt Q6ZVM7) | – | -0.089 | -0.031 | – | 0.049 | – | – | -0.049 | 0.036 | -0.012
28 | TTC26 | 0.035 | – | – | 0.204 | – | -0.211 | 0.062 | – | – | –
29 | XAB2 (UniProt Q9HCS7) | – | -0.138 | – | 0.14 | – | -0.041 | – | -0.036 | 0.181 | –
30 | VDAC1 (UniProt C9JI87) | – | -0.052 | -0.091 | -0.506 | 0.009 | -0.013 | – | – | – | 0.21
31 | UBE2J2 isoform 3 (UniProt Q8N2K1) | 0.086 | -0.019 | -0.017 | – | -0.185 | – | 0.02 | – | – | –
32 | UTP20 (UniProt O75691) | – | -0.172 | – | – | 0.081 | – | 0 | – | – | –
33 | XIAP (UniProt P98170) | -0.076 | -0.157 | -0.105 | – | -0.05 | – | -0.002 | – | – | 0
34 | XRCC1 (UniProt P18887) | – | -0.368 | 0.027 | -0.115 | -0.066 | 0.432 | -0.047 | 0.13 | 0.41 | –
35 | TMEM219 (UniProt Q86XT9) | 0.115 | -0.015 | 0.083 | – | 0.007 | – | -0.134 | – | – | 0.031
36 | USP48 (UniProt Q86UV5) | -0.07 | – | – | – | -0.246 | – | – | – | – | 0.05
37 | TSPAN13 (UniProt O95857) | 0.175 | 0.151 | – | -0.149 | -0.198 | 0.018 | 0.065 | – | – | 0.113
